{"source": "paper PMC4336329", "about": "(PLoS ONE, 2015)", "note": "About 2,200 (0.71%) of roughly 310,000 compounds showed an effect of 50% or more. Effects have a minus sign here. What follows is part of a selection rich in strong results, with near analogues and random picks from the rest."}
{"molecular_target": "human ether-à-go-go-related gene (hERG) potassium channel (human, UniProt Q12809)", "sequence (Q12809 whole entry, looked up)": "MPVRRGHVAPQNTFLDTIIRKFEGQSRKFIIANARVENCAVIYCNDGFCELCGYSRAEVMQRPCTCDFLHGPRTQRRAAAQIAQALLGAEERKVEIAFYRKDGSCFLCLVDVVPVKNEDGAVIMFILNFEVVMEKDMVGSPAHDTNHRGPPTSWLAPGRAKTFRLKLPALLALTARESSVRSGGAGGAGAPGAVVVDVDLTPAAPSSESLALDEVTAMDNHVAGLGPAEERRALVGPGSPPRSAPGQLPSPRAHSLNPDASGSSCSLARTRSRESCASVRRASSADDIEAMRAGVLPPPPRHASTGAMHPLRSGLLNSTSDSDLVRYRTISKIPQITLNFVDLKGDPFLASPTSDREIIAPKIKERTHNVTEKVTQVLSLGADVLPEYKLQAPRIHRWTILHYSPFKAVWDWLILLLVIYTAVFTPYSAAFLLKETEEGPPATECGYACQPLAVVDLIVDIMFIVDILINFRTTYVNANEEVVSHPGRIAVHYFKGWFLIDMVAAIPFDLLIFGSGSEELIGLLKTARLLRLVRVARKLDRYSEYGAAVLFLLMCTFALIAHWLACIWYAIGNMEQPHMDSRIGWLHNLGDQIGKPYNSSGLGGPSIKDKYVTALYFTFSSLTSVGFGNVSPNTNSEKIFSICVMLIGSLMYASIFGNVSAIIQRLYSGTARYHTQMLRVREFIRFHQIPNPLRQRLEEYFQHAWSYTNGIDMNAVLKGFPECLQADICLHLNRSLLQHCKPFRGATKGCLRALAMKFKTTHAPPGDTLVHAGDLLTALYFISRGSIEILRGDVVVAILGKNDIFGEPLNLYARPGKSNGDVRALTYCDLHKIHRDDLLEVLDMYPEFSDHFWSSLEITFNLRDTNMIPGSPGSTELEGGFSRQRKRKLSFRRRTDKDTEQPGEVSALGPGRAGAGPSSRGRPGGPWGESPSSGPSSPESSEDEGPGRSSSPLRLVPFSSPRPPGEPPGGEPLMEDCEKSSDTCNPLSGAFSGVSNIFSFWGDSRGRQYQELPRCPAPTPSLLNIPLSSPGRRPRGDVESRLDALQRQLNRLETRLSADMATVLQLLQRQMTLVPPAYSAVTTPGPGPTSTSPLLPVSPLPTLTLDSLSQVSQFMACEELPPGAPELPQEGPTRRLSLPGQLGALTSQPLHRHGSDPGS", "test": "primary screen, population patch clamp on CHO cells stably expressing hERG; higher = less effect of the substance", "units": {"hERG current change (%, negative = inhibition) at 1uM": "%"}}
{"smiles": "Cn1c(CCN2CCOCC2)nc2cc(NS(=O)(=O)c3ccccc3)ccc21", "hERG current change (%, negative = inhibition) at 1uM": 6.09}
{"smiles": "COCCNC(=S)NC12CC3CC(CC(C3)C1)C2", "hERG current change (%, negative = inhibition) at 1uM": 11.3}
{"smiles": "Cn1cccc1C(=O)NC1CCCCC1", "hERG current change (%, negative = inhibition) at 1uM": 5.24}
{"smiles": "CCOCCCN(C)C1CCN(C(=O)c2oc3ccccc3c2NC(=O)Cc2ccc([N+](=O)[O-])cc2)CC1", "hERG current change (%, negative = inhibition) at 1uM": -89.1}
{"smiles": "COc1ccc(C(=O)NC2CC2)cc1OC1CCN(Cc2ccc(SC)cc2)CC1", "hERG current change (%, negative = inhibition) at 1uM": -96.9}
{"smiles": "Brc1cc2c(cc1Br)OCCOCCOCCOCCO2", "hERG current change (%, negative = inhibition) at 1uM": -38.2}
{"smiles": "CNc1ncc(-c2nnnn2-c2ccccc2)c(-c2ccccc2)n1", "hERG current change (%, negative = inhibition) at 1uM": 8.07}
{"smiles": "COc1ccc(C(=O)C2CCCN(Cc3cc(Cl)ccc3O)C2)c(OC)c1", "note": "(centres unmarked)", "hERG current change (%, negative = inhibition) at 1uM": 12.6}
{"smiles": "COc1ccc(C(=O)NCCc2ccc(C)cc2)cc1OC1CCN(C(C)=O)CC1", "hERG current change (%, negative = inhibition) at 1uM": 9.4}
{"smiles": "COc1ccc(NC(=O)CN2CCN(CC(=O)Nc3ccc(OC)c(OC)c3)CC2)cc1", "hERG current change (%, negative = inhibition) at 1uM": -66.1}
{"smiles": "O=C(c1cc(F)ccc1F)C1CCCN(Cc2cccc(Cl)c2)C1", "note": "(centres unmarked)", "hERG current change (%, negative = inhibition) at 1uM": 8.46}
{"smiles": "O=C(Nc1ccnn1C1CCN(C/C=C/c2ccccc2)CC1)c1ccccc1", "hERG current change (%, negative = inhibition) at 1uM": -64.4}
{"smiles": "COc1cccc(C(=O)C2CCCN(Cc3ccc(OC)c(Cn4cncn4)c3)C2)c1", "note": "(centres unmarked)", "hERG current change (%, negative = inhibition) at 1uM": -20.2}
{"smiles": "CCN1CCN(c2ncnc3scc(-c4ccc(C)c(C)c4)c23)CC1", "hERG current change (%, negative = inhibition) at 1uM": -50.8}
{"smiles": "CCOC(=O)CSc1nc2ccccc2c(=O)n1CC1COc2ccccc2O1", "note": "(centres unmarked)", "hERG current change (%, negative = inhibition) at 1uM": 6.59}
{"smiles": "O=C(Nc1cc(Br)ccc1O)C1CC(c2ccccc2Cl)=NO1", "note": "(centres unmarked)", "hERG current change (%, negative = inhibition) at 1uM": 18.5}
{"smiles": "COc1ccc(C)cc1C1=Nc2ccccc2C1(C)C", "hERG current change (%, negative = inhibition) at 1uM": 13.4}
{"smiles": "O=C(O)c1cccc(Nc2ccc([N+](=O)[O-])c3nonc23)c1", "hERG current change (%, negative = inhibition) at 1uM": 2.1}
{"smiles": "COc1ccc(-c2nc(=S)[nH][nH]2)cc1OC", "hERG current change (%, negative = inhibition) at 1uM": 10.4}
{"smiles": "C1CNCCN1.COc1cc(C(O)CO)ccc1O", "note": "(centres unmarked)", "hERG current change (%, negative = inhibition) at 1uM": 10}
{"smiles": "COc1ccc(C(=O)N2CCC(C(=O)Nc3ccc4c(c3)OCCO4)CC2)cc1", "hERG current change (%, negative = inhibition) at 1uM": -13.1}
{"smiles": "CC1(c2nnc(-c3ccncc3)o2)CC(c2ccccc2)=NO1", "note": "(centres unmarked)", "hERG current change (%, negative = inhibition) at 1uM": 16.4}
{"smiles": "CCOc1cc(CN2CCCC(CO)(Cc3ccc(F)cc3F)C2)ccc1OC", "note": "(centres unmarked)", "hERG current change (%, negative = inhibition) at 1uM": -10.8}
{"smiles": "C/C(=N\\Nc1cccc2cccnc12)c1ccc[nH]1", "hERG current change (%, negative = inhibition) at 1uM": 6.24}
{"smiles": "CCN1CCCC(OC(=O)Nc2ccccc2)C1", "note": "(centres unmarked)", "hERG current change (%, negative = inhibition) at 1uM": 6.59}
{"smiles": "COc1cc(C(=O)NC2CCN(Cc3ccccc3)CC2)cc(Cl)c1OC", "hERG current change (%, negative = inhibition) at 1uM": -1.24}
{"smiles": "CCN(CC)CCNC(=O)c1ccc(NC(=O)c2cc(-c3ccco3)nc3ccccc23)cc1", "hERG current change (%, negative = inhibition) at 1uM": 9.15}
{"smiles": "CN1CCN(C(=O)/C(=C\\c2ccc3c(c2)OCO3)NC(=O)c2cccs2)CC1", "hERG current change (%, negative = inhibition) at 1uM": -75.6}
{"smiles": "OCCOCCn1c(C2CCCN2c2nc(-c3ccc(F)cc3)cs2)nc2cc(Cl)c(Cl)cc21", "note": "(centres unmarked)", "hERG current change (%, negative = inhibition) at 1uM": -0.144}
{"smiles": "CC(C(O)c1ccc(O)cc1)N1CCC(Cc2ccccc2)CC1.O=C(O)C(O)C(O)C(=O)O", "note": "(centres unmarked)", "hERG current change (%, negative = inhibition) at 1uM": -33.4}
{"smiles": "COc1ccc(NC2CCCN(C(=O)c3cccs3)C2)cc1", "note": "(centres unmarked)", "hERG current change (%, negative = inhibition) at 1uM": 12.5}
{"smiles": "Cc1nc2nc(C)c(CCC(=O)NC3CCCCC3)c(C)n2n1", "hERG current change (%, negative = inhibition) at 1uM": 9.07}
{"smiles": "CCN1CCN(c2ccc(NC(=O)c3ccc(F)cc3)cc2Cl)CC1", "hERG current change (%, negative = inhibition) at 1uM": -66.8}
{"smiles": "CC(=O)Nc1ccc(CN2CCCC(C(=O)c3cccc(C(F)(F)F)c3)C2)cc1", "note": "(centres unmarked)", "hERG current change (%, negative = inhibition) at 1uM": 7.86}
{"smiles": "CCCCNC(=O)/C(=C\\c1ccc([N+](=O)[O-])o1)NC(=O)c1ccccc1", "hERG current change (%, negative = inhibition) at 1uM": -6.47}
{"smiles": "Cc1cc(Cl)c2oc(C(=O)N3CCN(c4cccc(C)n4)CC3)c(C)c2c1", "hERG current change (%, negative = inhibition) at 1uM": 14}
{"smiles": "CC(=O)N1CCc2cc(S(=O)(=O)CCC(=O)Nc3cc(C)cc(C)c3)ccc21", "hERG current change (%, negative = inhibition) at 1uM": 8.33}
{"smiles": "CC(C)(C)c1cc(C(=O)NN)n(Cc2ccc(Cl)cc2Cl)n1", "hERG current change (%, negative = inhibition) at 1uM": 16.3}
{"smiles": "Cc1[nH]nc(NCCO)c1[N+](=O)[O-]", "hERG current change (%, negative = inhibition) at 1uM": -3.88}
{"smiles": "Cc1ccc(NS(=O)(=O)c2ccc(C(=O)N3CCN(c4ncccn4)CC3)cc2)cc1", "hERG current change (%, negative = inhibition) at 1uM": 1.36}
{"smiles": "OCC1(Cc2ccc(Cl)cc2)CCN(Cc2ccccc2F)CC1", "hERG current change (%, negative = inhibition) at 1uM": -18.4}
